# Assay results: PubChem BioAssay (NCI)
# The panel holds about 83,000 compounds, 20% with a hit somewhere; the sample as a whole holds those more often.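 96-well plates, one dose, 48 hours. Percent growth reported; active if below 10.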 A number with no mark means an inactive call. The source made the active and inactive calls.
# Legend:
# Test in all cases: NCI-60 one-dose screen, 48 h (100 = growth as untreated, 0 = no growth, -100 = all killed)
# Details in all cases: 10 µM unless noted
# HCT-15 colon = system: HCT-15 colon
# HT29 colon = system: HT29 colon
# SNB-75 CNS = system: SNB-75 CNS
# SNB-19 CNS = system: SNB-19 CNS
# U251 CNS = system: U251 CNS
# PC-3 prostate = system: PC-3 prostate
# SK-MEL-5 melanoma = system: SK-MEL-5 melanoma
# UACC-62 melanoma = system: UACC-62 melanoma
# LOX IMVI melanoma = system: LOX IMVI melanoma
# SK-MEL-28 melanoma = system: SK-MEL-28 melanoma
Structure (SMILES),growth (HCT-15 colon),growth (HT29 colon),growth (SNB-75 CNS),growth (SNB-19 CNS),growth (U251 CNS),growth (PC-3 prostate),growth (SK-MEL-5 melanoma),growth (UACC-62 melanoma),growth (LOX IMVI melanoma),growth (SK-MEL-28 melanoma)
CCn1c(-c2nonc2N)nc2c(C#CC(C)(C)O)ncc(OC[C@H]3CCCNC3)c21,82.4%,56.2%,2.75% (active),67.8%,41.8%,56.1%,91.7%,79.8%,44.1%,45.8%
CC(=Nc1ccccc1)C1=C(O)C(Cc2ccccc2)NC1=O (stereo not given),5.57% (active),-0.116% (active),19.1%,16.4%,15.5%,5.74% (active),-43.3% (active),24.6%,18.5%,37.8%
C[C@H]1Oc2cc(cnc2N)-c2c(nn(C)c2C#N)CN(C)C(=O)c2ccc(F)cc21,96.7%,33%,83.8%,110%,96.6%,81.7%,99.3%,70.9%,74.2%,87.4%
Cc1cc(Nc2cc(N3CCN(C)CC3)nc(/C=C/c3ccccc3)n2)n[nH]1,13.4%,-34.3% (active),-97.1% (active),14%,-29.9% (active),16.5%,-88.7% (active),-69.9% (active),-92.6% (active),-65.4% (active)
CN1CCN(c2nc(C3=C(c4c[nH]c5ccccc45)C(=O)NC3=O)c3ccccc3n2)CC1,85.3%,11.6%,79.4%,87.5%,69.4%,108%,45.6%,6.81% (active),80.4%,3.91% (active)
CC(=O)C1=C(C)NC(SCc2nnc(-c3ccc(C)cc3)o2)=NC1c1ccc(F)cc1 (stereo not given),101%,110%,98.5%,94.1%,95.2%,85.3%,99%,84.6%,93.2%,-78.4% (active)
COc1ccc2c(CCc3ccc(Cl)cc3)c3[n+](cc2c1OC)CCc1cc2c(cc1-3)OCO2,111%,43.1%,58%,28.3%,22.4%,36.4%,18.2%,30.1%,50.9%,27.6%
COc1c(C(NC(=O)c2ccccc2)c2sccc2C)cc(Cl)c2cccnc12 (stereo not given),101%,94.1%,88.4%,118%,88.6%,83.2%,98.4%,93%,98.1%,114%
CCCNC(=O)c1cn2ncnc(Nc3cc(C(=O)NC4CC4)ccc3C)c2c1C,87.2%,81.9%,74.6%,70.7%,77.2%,74.3%,38.2%,49.1%,40.1%,30.1%
COCc1c(-c2ccc(NC(=O)Nc3cc(C(F)(F)F)ccc3F)c(F)c2)c2c(N)ncnn2c1CN1CCOCC1,-21% (active),-26.8% (active),-95.8% (active),-14.9% (active),-35.5% (active),-25.4% (active),-78.9% (active),-38.8% (active),-81.7% (active),-6.65% (active)
O=C1NC(=O)C(c2cnc3ccccn23)=C1c1cn2c3c(cc(F)cc13)CN(C(=O)N1CCCCC1)CC2,56.7%,22.9%,37.4%,71.1%,36.3%,41.8%,32.8%,40.1%,27.5%,76.8%
COc1cc2cc(NCc3ccc(F)cc3)nc(C)c2cc1OC,50.9%,11.9%,101%,43.8%,29.7%,48.2%,38.3%,27.8%,6.57% (active),35.4%
CC(=O)c1c(C)c2cnc(Nc3ccc(N4CCNCC4)cn3)nc2n(C2CCCC2)c1=O,22.4%,-22.8% (active),54.9%,50.5%,37.8%,32.9%,41.1%,49.9%,17.6%,56.4%
COc1cnc2c(c1)C(=O)c1c-2n(CCCNC2=NCCS2)c(=O)c2cc(Cl)ccc12,-69.2% (active),-82.7% (active),57.9%,-29.7% (active),-89.7% (active),20.5%,39.4%,-76.6% (active),-90.5% (active),90.8%
